# Screens as filed in PubChem BioAssay.
# In the library only some 6% were active in any assay of this set; here they are far more common.
# D1 antagonist – Antagonist of Human D 1 Dopamine Receptor: qHTS | D(1A) dopamine receptor (Homo sapiens), P21728 | HEK293 TREx D1 cells, calcium flux, dopamine EC80; active compounds read low | activity change, negative = inhibition, % at 10 µM | actives 3.2% (n = 360,000); in the data active = activity change below about -30%; also: % is scaled to controls: 0 for no effect and ±100 for the full control effect
#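 Allosteric or orthosteric antagonism assessed as attenuation of the calcium response to EC80 dopamine, added 180 s after compound, in induced HEK293 Trex D1 cells loaded with no-wash calcium dye.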
# D3 antag – qHTS of D3 Dopamine Receptor Antagonist: qHTS; D(3) dopamine receptor (Homo sapiens), P35462; D3R cells, DiscoveRx beta-arrestin luminescence, antagonist mode; active compounds read low; max response, negative = inhibition, %; actives 2.5% (n = 360,000); AID 652054, 2013; in the data active = max response below about -50%; inconclusive = no clear call, values can overlap the other calls; also: % is scaled to controls: 0 for no effect and ±100 for the full control effect
# Target sequence (P35462 whole entry, looked up): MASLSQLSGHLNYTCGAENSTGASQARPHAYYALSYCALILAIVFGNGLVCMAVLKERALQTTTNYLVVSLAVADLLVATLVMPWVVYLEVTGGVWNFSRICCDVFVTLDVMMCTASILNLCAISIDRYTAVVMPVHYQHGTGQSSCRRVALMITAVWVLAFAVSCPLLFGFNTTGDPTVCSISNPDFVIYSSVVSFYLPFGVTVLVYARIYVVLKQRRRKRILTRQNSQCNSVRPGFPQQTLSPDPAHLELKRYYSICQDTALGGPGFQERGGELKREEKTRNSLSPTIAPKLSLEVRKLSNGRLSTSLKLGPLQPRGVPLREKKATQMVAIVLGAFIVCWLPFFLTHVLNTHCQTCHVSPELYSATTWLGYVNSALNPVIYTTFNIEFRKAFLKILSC
#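 Cells plated overnight at 1500 cells/well, then exposed to library compounds with dopamine controls for 90 minutes at 37 degrees C. DiscoveRx reagent added for 30–60 minutes at room temperature; luminescence read, quantitative HTS format.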
# D3 ag – qHTS of D3 Dopamine Receptor Agonist: qHTS. D3R DiscoveRx beta-arrestin cells, luminescence, 90 min. max activation, %. actives 0.58% (n = 410,000). AID 652048, 2013; in the data active = max activation above about 30%; also: 0% is about no effect
#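 Agonist-mode cell screen: cells plated at 1500/well and incubated overnight at 37 °C, then exposed to library compounds for 90 min at 37 °C. Detection reagent was added for 30–60 min at room temperature, and luminescence was read.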
# D1 potentiator – Potentiators of Human D1 Dopamine Receptor: qHTS | D(1A) dopamine receptor (Homo sapiens), P21728 | HEK293 TREx D1 cells, calcium flux, dopamine EC20 potentiation | potentiation, % at 10 µM | actives 0.036% (n = 360,000); in the data active = potentiation above about 30%; also: 0% is about no effect
# D1 agonist – Allosteric Agonists of the Human D1 Dopamine Receptor: qHTS | HEK293 T-REx D1 cells, calcium flux, agonist mode | actives 1% (n = 360,000) | activation, % at 2 µM | D(1A) dopamine receptor (Homo sapiens), P21728; in the data active = activation above about 30%; also: 0% is about no effect
#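 Agonism was scored from calcium flux recorded over 180 s (1 read/s) after pintool compound addition, following a 10-cycle baseline. Cells were inducible force-coupled HEK293 TREx D1, plated overnight at 30 C and loaded with no-wash calcium dye.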
# Chronic BCR inh – qHTS Assay to Find Inhibitors of Chronic Active B-Cell Receptor Signaling; AID 493014, 2011; actives 0.05% (n = 340,000); Potency, µM (top dose mostly 46.1 µM), without a hit: at the top dose activity change, negative = inhibition, hits mostly inhibitors; ABC-DLBCL IkBa-CBG/CBR reporter, luminescence ratio, 4 h; active = well fitted inhibition curve with a large enough effect in the signal ratio, with a control signal flat, not every such curve was filed as active; inconclusive = small, poorly fitted or top-dose-only effect, or effect the other way, or a change in a side signal; the % refers to the signal ratio;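 also: potency is read from the fitted curve at half-maximal effect; plate controls were basal doxycycline-induced cells for no effect and cells given 10 µM MG132 for full effect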
#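 Concentration-response series (up to 46 uM) were applied to TMD8 dual-reporter cells for 4 h at 37C with doxycycline. Green/red ratio, after filter-overlap correction, defined %Activity; red signal alone was normalised to basal cells and zero luminescence.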
# An asterisk follows results filed as active; ? = inconclusive; . = not tested or not shown; ! = a repeat was not active.
SMILES,D1 antagonist,D3 antag,D3 ag,D1 potentiator,D1 agonist,Chronic BCR inh
CCC(=O)[C@@H](C)[C@@H](OC(C)=O)[C@H](C)C[C@@H](C)[C@H]1OC(=O)C[C@@]2(O)CC=C(C)C(O2)C(C)=CCCC[C@H](O[C@H]2C[C@@H](OC(N)=O)[C@H](OC(C)=O)[C@@H](C)O2)C=C[C@H](C)C[C@H]1C,.,-10.7,-5.7,.,.,.
Cc1ccc(-n2ncc3c(N4CCN(C)CC4)ncnc32)cc1,-30.5*,.,0.6,-1.4,3.1,11.1%
CC(C)c1noc(-c2ccccc2OCC(=O)Nc2ccc([N+](=O)[O-])cc2)n1,5.6,.,3.7,-1.4,-0.1,.
c1ccc(CNc2nc3c(-c4ccccc4)nnn3c3ccccc23)cc1,-5.4,.,9.2,0.1,-0.9,.
Cc1cc(N2CCN(C)CC2)nc2ccc(NC(=O)c3ccccc3F)cc12,-41.8*!,9.2,3.8,-3.5,0.4,2.3%
COc1cc(Cl)ccc1OC1(C)CCN(Cc2ccc(-c3ccccn3)cc2)C1 (configuration not stated),.,?,44.8*,.,.,.
COc1nccnc1NS(=O)(=O)c1ccc(NC(=S)NC(=O)c2ccccc2)cc1,6.3,?,-5.4,-0.6,-0.1,-0.9%
CN(C)c1ccc(N=C/C=C2/N(C)c3ccccc3C2(C)C)cc1,-30.3*,10.0,-2.5,-12.2,22.4,?
CCNC(=S)N/N=C(\C)c1ccc2ccccc2c1OC(F)F,-9.4,-5.0,30.2*,-3.2,4.7,?
CC(C)(C)C(=O)N1CCN(c2nc3c(F)cccc3s2)CC1,.,.,-1.9,-1.8,-3.2,?
CCN(CC)CCCNC(=O)c1c(C)oc2ncnc(N3CCOCC3)c12,9.6,.,-17.8,-2.3,1.9,.
COc1cc(NC(=O)NCCN2CCN(c3ccc(Cl)cc3)CC2)ccc1C,-18.1,?,-11.9,-7.2,63.9*,1.2%
CCOC(=O)CN(C(=O)CSc1nnc2c(n1)[nH]c1ccccc12)c1ccccc1,-20.0,-73.1*,0.7,4.2,0.7,?
CCOC(=O)c1sc(NC(=O)/C=C/c2cnn(CC)c2C)c(C(=O)OCC)c1C,-60.0*,15.6,35.6*,-4.0,6.9,-4.1%
CCCNC(=O)COC(=O)c1ccccc1C(=O)c1ccc(Cl)c([N+](=O)[O-])c1,-30.0,-101.3*,-21.5,-6.3,-1.2,?
CCOC(=O)N1CCN(C(=O)C[C@@H]2C[C@@]3(C(=O)OCC)CCCC=C3N(Cc3ccco3)C2=O)CC1,.,18.9,2.4,.,.,.
Cc1cccc(OCC(O)CN2CCc3ccccc3C2)c1 (configuration not stated),5.3,-104.5*,-0.6,-5.2,6.4,3.6%
NC(c1csc(Nc2nncc3ccccc23)n1)C1CCCCC1 (configuration not stated),.,8.4,0.8,.,.,.
Cc1ccc(Cn2ncc(Cl)c(Cl)c2=O)cc1,-18.2,?,-10.2,-2.2,0.2,?
Cc1ccc(-c2ccc(SCC(=O)NC3CCCCC3)nn2)cc1,13.9,-13.6,-6.8,-5.0,-0.5,2.1%
COC(=O)c1ccc(NC(=O)c2cccc(N3C(=O)C4C5C=CC(C6CC56)C4C3=O)c2)cc1 (configuration not stated),12.7,39.5,10.2,-0.5,7.0,?
COc1ccc(OC)c(NC(=O)Cn2c(=O)n(Cc3nc(C)no3)c(=O)c3ccccc32)c1,-0.8,.,3.7,-1.7,-1.1,.
CCCCNC(=O)C(NC(=O)c1ccc(C)cc1)C(=O)c1ccccc1 (configuration not stated),.,13.6,6.3,.,.,.
Cc1ccc[n+](C(C)C(=O)Nc2ccc(C)c([N+](=O)[O-])c2)c1 (configuration not stated),7.0,-70.0*,-10.7,-2.2,0.2,-0.3%
Oc1c(CN2CCOCC2)cc(COCc2ccccc2)c2cccnc12,5.3,-67.4*,-22.5,2.8,1.1,?
SMILES,D1 antagonist,D3 antag,D3 ag,D1 potentiator,D1 agonist,Chronic BCR inh
CC(C)OC(=O)Nc1ccc(Oc2c(F)c(F)c(F)c(F)c2F)cc1,-0.1,-24.0,1.3,-3.6,3.9,4.2%
Cc1ccccc1C(=O)NC1CC2CCCC(C1)N2Cc1ccccc1 (configuration not stated),-15.3,-84.7*,-17.8,-7.8,1.2,8.1%
Cc1c(Cl)cccc1NC(=S)NC1CCN(Cc2ccccc2)CC1,-32.9*,-72.4*,-12.7,-6.1,14.6,-2.3%
CC(C)Cn1c(=O)c2sccc2n2c(CCCC(=O)NCCc3ccccc3)nnc12,-13.9,.,4.0,-2.5,2.4,.
COc1ccc(NS(=O)(=O)c2ccc(N3CCCC3)c(NC(=S)Nc3cccc(C)c3C)c2)cc1,4.5,16.4,14.7,-8.8,2.8,5.3%
CC(C)Cc1csc(NC(=O)c2ccc(Cl)cc2)c1C(=O)O,-31.3*,0.2,5.6,-3.8,16.7,?
COc1ccccc1NC(=O)CN1C(=O)CCSc2ccccc21,11.4,.,1.5,-0.6,2.4,.
CCOc1ccc(-c2cc(C(=O)NCc3ccccc3)[nH]n2)c(C)c1,.,0.9,-7.8,.,.,.
CCOC(=O)Cn1c(=N)n(Cc2ccc(C(C)(C)C)cc2)c2ccccc21,1.1,.,-14.4,-1.4,47.5*,.
Cn1cc(SCC(=O)Nc2ccc3c(c2)OCO3)c2ccccc21,-34.6*,-11.8,-7.9,.,9.9,-11.5%
C=C(C)C1CC=C(CN2CCC(C(=O)OCC)CC2)CC1 (configuration not stated),5.5,-60.6*,-50.9,-1.8,1.2,-0.6%
O=C1CN(C(=O)COC(=O)c2cccc(OCc3ccccc3)c2)c2ccccc2N1,-89.4*,-2.5,6.2,3.5,7.4,?
CCN1CCN(c2ccc(NC(=O)COc3ccc(Cl)cc3C)cc2)CC1,.,-51.6*,-23.4,.,.,3.8%
S=C(Nc1cc(Cl)cc(Cl)c1)NC1CCN(Cc2ccccc2)CC1,-15.3,-93.9*,-14.1,0.8,18.7,0.8%
CCc1nn(CC(=O)NC2CC2)c(=O)c2cc3ccccc3n12,5.0,.,1.7,-5.3,2.0,.
COc1cc([N+](=O)[O-])cc(/C=N/NC(=O)C(C)Nc2cccc3ccccc23)c1O (configuration not stated),-5.8,-84.2*,-26.4,-5.5,1.8,?
CC1CCN(CC(O)COc2ccc(-c3ccccc3)cc2)CC1 (configuration not stated),-2.2,-72.6*,-16.0,-3.5,29.8,-0.7%
CNC(=S)N1CCC(Cc2ccccc2)CC1,1.2,-9.3,1.1,0.6,0.4,-5.9%
CCOC(=O)N1CCN(C(=O)CN(Cc2ccccc2)S(C)(=O)=O)CC1,-8.2,-20.4,6.9,-5.2,2.0,-0.3%
